Source: PubChem BioAssay
Hits are enriched below; roughly 32% of the tested compounds scored in any of these assays.
CYP2C19 activ: cytochrome P450 2C19 (human) activation; P33261; recombinant CYP2C19, luciferin-H EGE luminescence; hits give high values; 0 = fully inhibited enzyme, 1 = untreated enzyme; activation factor at 5 µM; 96,000 tested, under 10 active;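 active = activation factor of at least 2 at 5 µM in the primary screen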;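 note: 0 = wells with 2.5 mM tranylcypromine and 1 = vehicle-only wells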
Target sequence (P33261 whole entry, looked up): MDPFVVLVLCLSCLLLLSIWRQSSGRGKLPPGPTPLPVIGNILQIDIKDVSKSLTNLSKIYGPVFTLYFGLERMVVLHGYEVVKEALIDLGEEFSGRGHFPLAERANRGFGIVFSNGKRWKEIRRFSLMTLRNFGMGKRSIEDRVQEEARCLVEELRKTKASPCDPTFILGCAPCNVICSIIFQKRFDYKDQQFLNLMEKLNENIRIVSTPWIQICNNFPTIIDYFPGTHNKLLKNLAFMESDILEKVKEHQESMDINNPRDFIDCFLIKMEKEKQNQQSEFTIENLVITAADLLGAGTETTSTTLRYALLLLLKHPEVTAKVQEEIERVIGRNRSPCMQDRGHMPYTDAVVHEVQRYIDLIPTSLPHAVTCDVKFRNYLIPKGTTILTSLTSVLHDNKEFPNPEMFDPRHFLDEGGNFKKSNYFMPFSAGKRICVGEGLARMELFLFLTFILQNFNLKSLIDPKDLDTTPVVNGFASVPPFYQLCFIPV
CYP2C19 inh: inhibitors of human CYP2C19; P33261; CYP2C19 Supersomes, luciferin-H EGE luminescence, 30 min; inhibition, % at 5 µM; actives 21% (n = 96,000); AID 778;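 active = CYP2C19 inhibition above a set limit at 5 µM in the primary screen, cut at about 50% in these data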;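 note: plate controls were negative control wells for no effect and 2.5 mM tranylcypromine positive control for full effect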
CYP2C9 activ: increases human cytochrome P450 2C9 activity; P11712; recombinant CYP2C9, luciferin-H conversion, luminescence; hits give high values; factor 1 = untreated enzyme, 0 = blocked; activation factor at 5 µM; actives 1.4% (n = 96,000); AID 1024;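 active = activation factor of 2 or more for CYP2C9 at a 5 µM dose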;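 note: 0 = sulfaphenazole-blocked wells and 1 = vehicle-only wells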
CYP2C9 inhib: blocks human cytochrome P450 2C9 | CYP2C9 Supersomes, luciferin-H conversion, luminescence | inhibition, % at 5 µM | actives 20% (n = 96,000);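 active = blocking of liver enzyme CYP2C9 beyond about 50% at 5 µM, limit read from the data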
PostGolgi yeast: growth inhibition of a yeast mutant, post-Golgi transport screen; post-Golgi transport phenotypic cell assay; inhibition, % at 10 µM; actives 0.9% (n = 98,000); AID 739;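 note: yeast cells grown in 1536-well plates; yeast grown about 18 h at 30C before absorbance read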
PostGolgi ctrl: inhibits growth of the yeast control strain | efflux-deficient yeast background strain, growth absorbance A615, 16 h | inhibition, % at 10 µM | actives 5% (n = 98,000) | AID 738
Starred values were filed as active, the others as inactive. Cut-off read from the data, not from the text of the source, unless noted: active = inhibition above about 30%; inactive = the rest.

COc1ccc(CCNS(=O)(=O)c2ccc3c(c2)OCCO3)cc1OC was read as CYP2C19 activ 0.2, CYP2C19 inh 84*, CYP2C9 activ 0.5, CYP2C9 inhib 46, PostGolgi yeast -2 and PostGolgi ctrl -6.
Screening O=C(OCc1cc2ccccc2[nH]c1=O)c1ccccn1 returned CYP2C19 activ 0.9, CYP2C19 inh 12, CYP2C9 activ 1, CYP2C9 inhib -3, PostGolgi yeast -4 and PostGolgi ctrl -3.
Screening C=CCn1c(=O)c2c3c(sc2n2c(Nc4ccc(OC)cc4)nnc12)CCCC3 returned CYP2C19 activ 0.8, CYP2C19 inh 21, CYP2C9 activ 0.2, CYP2C9 inhib 79*, PostGolgi yeast 5 and PostGolgi ctrl 33*.
Screening Cc1ccccc1C(=O)Nc1ccccc1C(=O)NCc1ccccc1 returned CYP2C19 activ 1, CYP2C19 inh 0, CYP2C9 activ 0.9, CYP2C9 inhib 11, PostGolgi yeast 0 and PostGolgi ctrl 13.
O=C(c1ccco1)N1CCN(C(=O)c2cc(-c3ccccn3)nc3ccccc23)CC1 was read as CYP2C19 activ 1, CYP2C19 inh 1, CYP2C9 activ 1, CYP2C9 inhib 4, PostGolgi yeast 7 and PostGolgi ctrl 1.
Screening N#CC(C(=O)Nc1ccc(Cl)c(Cl)c1)=C1Nc2ccccc2N1 returned CYP2C19 activ 1, CYP2C19 inh 4, CYP2C9 activ 0.9, CYP2C9 inhib 7, PostGolgi yeast 1 and PostGolgi ctrl 9.
CCNC(=O)c1ccc(-n2nc(C(F)(F)F)c3c2CCCC3)cc1 was read as CYP2C19 activ 0.8, CYP2C19 inh 20, CYP2C9 activ 2.5*, CYP2C9 inhib -146, PostGolgi yeast -1 and PostGolgi ctrl 9.
For CN1C(=O)c2oc3ccc(Br)cc3c(=O)c2C1c1ccncc1 (stereo not given) the results were CYP2C19 activ 0.8, CYP2C19 inh 18, CYP2C9 activ 0.6 and CYP2C9 inhib 44.
`COc1ccccc1CNC(=O)COC(=O)c1n[nH]c2ccccc12` gave CYP2C19 activ 0, CYP2C19 inh 97*, CYP2C9 activ 2.3*, CYP2C9 inhib -134, PostGolgi yeast -2 and PostGolgi ctrl 6.
For O=C(CSc1ncccn1)NCc1ccccc1Cl the results were CYP2C19 activ 0.3, CYP2C19 inh 75*, CYP2C9 activ 1.2, CYP2C9 inhib -23, PostGolgi yeast -4 and PostGolgi ctrl 1.
Screening CC(=O)Nc1ccc(NC(=O)CN(c2ccc(F)cc2)S(=O)(=O)c2ccc3c(c2)OCCO3)cc1 returned CYP2C19 activ 0.9, CYP2C19 inh 15, CYP2C9 activ 0.7, CYP2C9 inhib 30, PostGolgi yeast 3 and PostGolgi ctrl 10.
CCCn1c(SCc2cc(=O)oc3ccc4ccccc4c23)n[nH]c1=O was read as CYP2C19 activ 0.2, CYP2C19 inh 78*, CYP2C9 activ 0.2, CYP2C9 inhib 84*, PostGolgi yeast 30* and PostGolgi ctrl -3.
COc1ccc(-c2cc(C(F)(F)F)nc(N3CCOCC3)n2)cc1 was read as CYP2C19 activ 1.1, CYP2C19 inh -9, CYP2C9 activ 1, CYP2C9 inhib -4, PostGolgi yeast -3 and PostGolgi ctrl 19.
`O=C(c1cnn2c(C(F)(F)F)cc(-c3ccc4c(c3)OCO4)nc12)N1CCCC1` gave CYP2C19 activ 0.9, CYP2C19 inh 13, CYP2C9 activ 0.7, CYP2C9 inhib 31, PostGolgi yeast -1 and PostGolgi ctrl 5.
For COc1cccc(/C=N/NC(=O)c2ccc(OCc3cccc(Br)c3)cc2)c1 the results were CYP2C19 activ 0.5, CYP2C19 inh 50, CYP2C9 activ 0.2, CYP2C9 inhib 84*, PostGolgi yeast 0 and PostGolgi ctrl 12.
Screening Cc1ccnc(N2CCC(C(=O)Nc3ccc4c(c3)OCO4)CC2)n1 returned CYP2C19 activ 0.9, CYP2C19 inh 5, CYP2C9 activ 1, CYP2C9 inhib 1, PostGolgi yeast -3 and PostGolgi ctrl 3.
`COc1ccc(OC)c(S(=O)(=O)N2CCN(c3c(C)cccc3C)CC2)c1` gave CYP2C19 activ 0.5, CYP2C19 inh 50*, CYP2C9 activ 0, CYP2C9 inhib 98*, PostGolgi yeast -2 and PostGolgi ctrl 29.
